Laboratory results published in PubChem BioAssay (Tox21).
Several values for one entry are separate records, joined by “and”; a condition that tells them apart may be missing. Equal values may be shown once. Records with an inconclusive call do not appear. Where a call stands in place of a potency, no number is given. Some compounds were tested as several samples or in several runs, with calls that do not always agree. Activity calls are given as the source filed them. Unless noted, calls follow the shape of the full dose curve.

Experiments:
[1] = Nuclear factor erythroid 2-related factor 2/antioxidant responsive element (Nrf2/ARE) small molecule agonists: qHTS cell viability counter screen in human keratinocytes (AID 1919968; active = well fitted curve in the direction sought with a large enough effect in the repeat runs; an effect the other way counts as inactive or inconclusive; also: nearly all actives have a fitted effect of over 55% in size; also: potency is read from the fitted curve at half-maximal effect)
Method in brief: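 In human HaCaT keratinocytes stably expressing an ARE-driven luciferase, compound exposure lasted 23 h at 37 C under 5% CO2. Viable cells are quantified with a protease-based fluorogenic reagent (CellTiter-Fluor) read 1 h after addition.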

[2] = Nuclear factor erythroid 2-related factor 2/antioxidant responsive element (Nrf2/ARE) small molecule agonists: luciferase reporter gene qHTS assay in human keratinocytes (AID 1919969); also: nearly all actives have a fitted effect of over 35% in size; also: potency is read from the fitted curve at half-maximal effect
[3] = target: Gonadotropin-releasing hormone receptor (Homo sapiens) (UniProt P30968); test: Human gonadotropin-releasing hormone receptor (GnRHR) small molecule agonists, calcium flux assay in GnRHR-HEK293 cells (AID 1920063); also: nearly all actives have a fitted effect of over 35% in size
Sequence of Gonadotropin-releasing hormone receptor (Homo sapiens) (P30968 whole entry, looked up): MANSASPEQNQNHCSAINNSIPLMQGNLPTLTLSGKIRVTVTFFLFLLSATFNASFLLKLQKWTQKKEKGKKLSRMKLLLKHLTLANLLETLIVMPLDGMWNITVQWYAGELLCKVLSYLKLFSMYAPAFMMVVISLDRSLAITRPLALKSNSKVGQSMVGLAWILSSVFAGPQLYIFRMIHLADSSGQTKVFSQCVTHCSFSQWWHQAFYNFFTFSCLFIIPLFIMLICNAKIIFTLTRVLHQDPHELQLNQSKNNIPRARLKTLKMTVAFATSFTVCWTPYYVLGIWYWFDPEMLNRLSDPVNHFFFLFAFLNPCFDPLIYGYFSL
Method in brief: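 Intracellular calcium rise is the read-out: engineered human GnRHR HEK293 cells, dye-loaded, are exposed to DMSO-dissolved compounds and fluorescence at Ex/Em 480/540 is tracked for 3 min.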

[4] = target: KiSS-1 receptor (Homo sapiens) (UniProt Q969F8); test: Human kisspeptin (KISS1R) small molecule agonists, calcium flux assay in KISS1R-HEK293 cells (AID 1920064; active = well fitted curve in the direction sought with a large enough effect in the repeat runs; an effect the other way counts as inactive or inconclusive)
Sequence of KiSS-1 receptor (Homo sapiens) (Q969F8 whole entry, looked up): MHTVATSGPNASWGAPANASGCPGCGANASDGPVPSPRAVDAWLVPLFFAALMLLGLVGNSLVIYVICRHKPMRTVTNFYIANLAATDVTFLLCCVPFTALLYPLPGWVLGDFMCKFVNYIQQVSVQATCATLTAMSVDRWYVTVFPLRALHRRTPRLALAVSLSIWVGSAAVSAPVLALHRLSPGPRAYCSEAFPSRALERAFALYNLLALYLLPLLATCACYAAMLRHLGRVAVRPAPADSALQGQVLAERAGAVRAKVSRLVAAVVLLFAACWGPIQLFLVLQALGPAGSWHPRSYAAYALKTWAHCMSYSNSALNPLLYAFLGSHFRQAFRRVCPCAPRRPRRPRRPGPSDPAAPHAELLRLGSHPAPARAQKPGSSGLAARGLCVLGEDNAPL
Method in brief: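 Concentration-response testing used 15 concentrations in triplicate on human KISS1R-expressing HEK293 cells. Calcium-dependent fluorescence (Ex/Em 480/540) was followed kinetically for 3 min after compound transfer.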

[5] = G protein-coupled receptor (GPCR) small molecule agonists, calcium flux assay: HEK293 wild type cell line counter screen (AID 1920065)
Method in brief: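 Fluorescence intensity signals activation. After overnight (18 h) culture and a 1 h calcium dye load at 37 C, compounds are added by pin tool and the plate read at 480/540 nm for 3 min in 1 s steps.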

[6] = p53 small molecule agonists, cell-based qHTS assay with human liver microsomes (AID 1963577)
Method in brief: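 p53RE-bla cells, 4,000/well, compound added after 5 h, with human liver microsomes 0.5 mg/mL and NADPH 0.5 mg/mL final; 16 h at 37 C, then LiveBLAzer 2 h RT, fluorescence.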

[7] = p53 small molecule agonists, cell-based qHTS assay with rat liver microsomes (AID 1963578)
Method in brief: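 p53RE-bla cells, 4,000/well, pre-incubated 5 h, then given compounds plus rat liver microsomes (0.5 mg/mL final) and NADPH (0.5 mg/mL final). Incubation 16 h at 37 C; beta-lactamase reporter read by LiveBLAzer fluorescence after 2 h at room temperature.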

[8] = p53 small molecule agonists, cell-based qHTS assay with human liver microsomes: qHTS cell viability counter screen (AID 1963579); also: nearly all actives have a fitted effect of over 45% in size; also: potency is read from the fitted curve at half-maximal effect
Method in brief: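 p53RE-bla cells, 4,000/well, dosed 5 hours after plating, with human liver microsomes (0.5 mg/mL final) plus NADPH (0.5 mg/mL final), 16 hours at 37 C. Viability read as CellTiter-Glo luminescence after 30 min at room temperature.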

[9] = p53 small molecule agonists, cell-based qHTS assay with rat liver microsomes: qHTS cell viability counter screen (AID 1963580); also: nearly all actives have a fitted effect of over 45% in size; also: potency is read from the fitted curve at half-maximal effect
Method in brief: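 Counter screen for cytotoxicity under metabolic activation: rat liver microsomes and NADPH, 0.5 mg/mL final each, added with compounds to p53RE-bla HCT-116 cells; 16 h at 37 C, then ATP luminescence read.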

[10] = p53 small molecule agonists, cell-based qHTS assay (AID 1963582; active = well fitted activation curve with a large enough effect in the signal ratio in the repeat runs, not every such curve was filed as active; the % refers to the signal ratio)
Method in brief: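 After plating, p53RE-bla cells sat 5 h in the incubator; compounds or DMSO vehicle were pinned in; a 16 h incubation at 37 C followed; FRET substrate was added and, 2 h later at RT, fluorescence was measured.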

[11] = target: 5-hydroxytryptamine receptor 2A (Homo sapiens) (UniProt P28223); test: 5-hydroxytryptamine receptor 2A (HTR2A) small molecule agonists, cell-based qHTS assay (AID 1963587); also: nearly all actives have a fitted effect of over 30% in size; also: potency is read from the fitted curve at half-maximal effect
Sequence of 5-hydroxytryptamine receptor 2A (Homo sapiens) (P28223 whole entry, looked up): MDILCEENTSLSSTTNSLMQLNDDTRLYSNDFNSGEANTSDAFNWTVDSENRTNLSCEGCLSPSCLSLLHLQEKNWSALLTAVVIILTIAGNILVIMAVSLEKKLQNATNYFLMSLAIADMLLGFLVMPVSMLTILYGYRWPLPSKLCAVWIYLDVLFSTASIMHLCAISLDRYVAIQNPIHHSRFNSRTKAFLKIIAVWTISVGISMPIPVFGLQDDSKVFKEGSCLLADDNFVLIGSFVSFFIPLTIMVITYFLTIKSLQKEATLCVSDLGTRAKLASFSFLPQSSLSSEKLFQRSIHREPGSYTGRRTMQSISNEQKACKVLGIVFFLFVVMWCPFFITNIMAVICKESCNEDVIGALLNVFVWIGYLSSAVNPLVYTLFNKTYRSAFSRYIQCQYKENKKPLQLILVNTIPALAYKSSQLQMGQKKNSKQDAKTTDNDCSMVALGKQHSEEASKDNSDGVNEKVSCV
Method in brief: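 HTR2A-CHO cells, plated 18 h at 37 C/5% CO2, dye-loaded 1 h at 37 C; compounds in DMSO added by pin tool (agonist mode). Intracellular calcium flux read as kinetic fluorescence on FDSS over 2 min at 1 s intervals.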

[12] = target: Muscarinic acetylcholine receptor M1 (Homo sapiens) (UniProt P11229); test: Cholinergic receptor muscarinic 1 (CHRM1) small molecule antagonists, cell-based qHTS assay (AID 1963588); also: nearly all actives have a fitted effect of over 40% in size
Sequence of Muscarinic acetylcholine receptor M1 (Homo sapiens) (P11229 whole entry, looked up): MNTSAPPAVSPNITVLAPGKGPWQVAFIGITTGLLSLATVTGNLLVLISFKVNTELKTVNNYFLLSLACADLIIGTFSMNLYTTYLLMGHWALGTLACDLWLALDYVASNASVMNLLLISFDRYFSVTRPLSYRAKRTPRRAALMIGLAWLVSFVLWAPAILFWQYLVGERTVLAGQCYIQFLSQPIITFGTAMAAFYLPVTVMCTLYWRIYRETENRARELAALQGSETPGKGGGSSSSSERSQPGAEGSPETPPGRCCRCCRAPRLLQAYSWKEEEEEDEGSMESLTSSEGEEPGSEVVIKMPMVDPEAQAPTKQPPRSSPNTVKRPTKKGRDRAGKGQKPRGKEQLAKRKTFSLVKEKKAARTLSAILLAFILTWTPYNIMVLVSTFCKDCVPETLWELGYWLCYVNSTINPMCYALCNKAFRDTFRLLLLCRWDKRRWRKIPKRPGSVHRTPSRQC
Method in brief: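 Compounds were tested at 15 concentrations in three independent runs. Dye-loaded CHRM1-CHO cells were exposed 5 min at room temperature before stimulation by acetylcholine added at 50nM. Intracellular calcium was read kinetically on FDSS for 3 min.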

[13] = target: Muscarinic acetylcholine receptor M1 (Homo sapiens) (UniProt P11229); test: Cholinergic receptor muscarinic 1 (CHRM1) small molecule agonists, cell-based qHTS assay (AID 1963589); also: nearly all actives have a fitted effect of over 35% in size
Method in brief: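 Fluorescent calcium dye reports M1 activation in stably transfected CHO cells. Compounds, 15 concentrations, added after 1 h dye loading at 37 C; kinetic reading at 1 sec intervals.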

[14] = cAMP Responsive Elements (CRE) small molecule agonists, cell-based qHTS assay (AID 1963590)
Method in brief: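 Compound exposure lasted 3 h at 37 C/5% CO2 in CRE-bla HEK 293T cells grown in assay medium with 10% dialyzed FBS and 25 mM HEPES. Reporter signal came from LiveBLAzer B/G FRET substrate, 2 h, room temperature.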

[15] = cAMP Responsive Elements (CRE) small molecule antagonists, cell-based qHTS assay (AID 1963591; active = well fitted inhibition curve with a large enough effect in the signal ratio in the repeat runs, not every such curve was filed as active; the % refers to the signal ratio)
Method in brief: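 Stimulation used NKH477 at a final 0.25 uM for 3 h in compound-treated CRE-bla HEK293T cells, seeded 18 h beforehand. Reporter activity was measured with LiveBLAzer B/G FRET substrate after 2 h at room temperature.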

[16] = target: Beta-2 adrenergic receptor (Homo sapiens) (UniProt P07550); test: Adrenergic beta2 receptor (ADRB2) small molecule antagonists, cell-based qHTS assay (AID 1963592); also: series mostly up to about 92 µM; nearly all actives have a fitted effect of over 50% in size
Sequence of Beta-2 adrenergic receptor (Homo sapiens) (P07550 whole entry, looked up): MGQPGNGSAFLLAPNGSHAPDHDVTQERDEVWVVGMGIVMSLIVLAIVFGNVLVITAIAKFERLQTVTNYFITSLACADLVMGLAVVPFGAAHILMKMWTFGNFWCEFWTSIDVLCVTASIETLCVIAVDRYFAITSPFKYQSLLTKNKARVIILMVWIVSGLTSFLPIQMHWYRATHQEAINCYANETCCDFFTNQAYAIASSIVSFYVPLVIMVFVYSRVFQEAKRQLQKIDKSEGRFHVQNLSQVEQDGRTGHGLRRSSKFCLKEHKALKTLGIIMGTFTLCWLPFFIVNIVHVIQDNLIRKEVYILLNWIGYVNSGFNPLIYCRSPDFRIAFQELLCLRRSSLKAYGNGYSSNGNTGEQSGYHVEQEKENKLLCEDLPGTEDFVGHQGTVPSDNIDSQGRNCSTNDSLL
Method in brief: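 Assay format: CHO-ADRB2 cells, 18-20hr seeding at 37C/5% CO2, then compound plus 1nM isoproterenol agonist mix for 0.5hr RT. Homogeneous time-resolved fluorescence cAMP detection after 1hr, expressed as 665/615 nm ratio.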

[17] = target: D(2) dopamine receptor (Homo sapiens) (UniProt P14416); test: Dopamine D2 receptor (DRD2) small molecule agonists, cell-based qHTS assay (AID 1963594); also: nearly all actives have a fitted effect of over 35% in size
Sequence of D(2) dopamine receptor (Homo sapiens) (P14416 whole entry, looked up): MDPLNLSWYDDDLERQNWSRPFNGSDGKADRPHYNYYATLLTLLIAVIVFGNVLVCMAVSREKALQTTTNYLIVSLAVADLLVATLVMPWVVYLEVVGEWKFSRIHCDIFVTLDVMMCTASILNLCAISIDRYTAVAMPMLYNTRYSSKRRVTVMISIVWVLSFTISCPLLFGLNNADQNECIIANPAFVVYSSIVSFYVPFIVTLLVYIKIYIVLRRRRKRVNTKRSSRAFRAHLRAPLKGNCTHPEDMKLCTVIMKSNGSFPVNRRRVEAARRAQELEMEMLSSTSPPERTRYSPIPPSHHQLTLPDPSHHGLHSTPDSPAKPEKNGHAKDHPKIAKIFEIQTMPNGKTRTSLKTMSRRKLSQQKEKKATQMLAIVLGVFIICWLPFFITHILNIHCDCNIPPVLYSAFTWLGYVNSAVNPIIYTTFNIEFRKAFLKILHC
Method in brief: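 HEK293 cells stably expressing DRD2 were cultured 24 h at 37 C, then given Ro20-1724 (0.1 mM final) and compounds for 10 min at room temperature. NKH477 (200nM) was then added for 30 min. cAMP was read by HTRF.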

[18] = target: D(2) dopamine receptor (Homo sapiens) (UniProt P14416); test: Dopamine D2 receptor (DRD2) small molecule antagonists, cell-based qHTS assay (AID 1963595; active = well fitted inhibition curve with a large enough effect in the signal ratio in the repeat runs, with a control signal flat; the % refers to the signal ratio)
Method in brief: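 Antagonist mode in DRD2-HEK293 cells: after compound addition with 0.1 mM Ro20-1724, cells received quinpirole (12 nM) and NKH477 (200 nM) for 30 min at room temperature; HTRF cAMP read after 1 h detection.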

[19] = target: 5-hydroxytryptamine receptor 2A (Homo sapiens) (UniProt P28223); test: 5-hydroxytryptamine receptor 2A (HTR2A) small molecule antagonists, cell-based qHTS assay (AID 1963586); also: nearly all actives have a fitted effect of over 45% in size; also: potency is read from the fitted curve at half-maximal effect
Method in brief: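 CHO cells stably expressing human HTR2A were plated for 18 h at 37 C, then loaded with calcium dye for 1 h. Compounds were preincubated 5 min at room temperature before DOI (4 nM solution) was added. Kinetic fluorescence was read for 3 min.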

[20] = target: Beta-2 adrenergic receptor (Homo sapiens) (UniProt P07550); test: Adrenergic beta2 receptor (ADRB2) small molecule agonists, cell-based qHTS assay (AID 1963593);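 also: CHO cells stably overexpressing human ADRB2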
Method in brief: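 CHO cells stably over-expressing ADRB2 were plated overnight at 37C, then dosed with compounds plus a stimulation mix containing 100uM IBMX and 25uM Ro-20-1724 for 0.5hr at room temperature. cAMP was measured by HTRF competition, 1hr.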

Compound	Potency [1]	Potency [2]	Potency [3]	Potency [4]	Potency [5]	Potency [6]	Potency [7]	Potency [8]	Potency [9]	Potency [10]	Potency [11]	Potency [12]	Potency [13]	Potency [14]	Potency [15]	Potency [16]	Potency [17]	Potency [18]	Potency [19]	Potency [20]
CC(COC(=O)c1ccccc1)OC(=O)c1ccccc1 (stereo not drawn)	inactive	inactive	inactive	inactive	inactive	inactive	inactive	inactive	inactive	inactive	inactive	inactive	inactive	inactive	inactive	inactive	inactive	inactive		
CCC(=O)CC	inactive	inactive	inactive	inactive	inactive	inactive	inactive	inactive	inactive		inactive	inactive	inactive	inactive	inactive	inactive	inactive	inactive	inactive	
CC(C)CCCCCCc1ccc(O)cc1	6.22 µM (active)	2.48 µM (active) and inactive	inactive	inactive	inactive	inactive	inactive	41.5 µM (active)	18.5 µM (active)		44.4 µM (active) and 49 µM (active)	inactive	inactive			inactive	inactive		34 µM (active)	
CC(C)(C)c1ccc(S)cc1	inactive	48.6 µM (active)	inactive	inactive	inactive	inactive	inactive	inactive	inactive	inactive	inactive	inactive	inactive	inactive	inactive	inactive	inactive	inactive		
OCc1c2ccccc2cc2ccccc12	inactive	inactive	inactive	inactive	inactive	inactive	inactive	inactive	inactive		inactive	inactive	inactive	inactive	inactive	inactive	inactive	inactive	inactive	inactive
OCCN1CCNCC1	inactive	inactive	inactive	inactive	inactive	inactive	inactive	inactive	inactive		inactive	inactive	inactive	inactive	inactive	inactive	inactive	inactive	inactive	inactive
CCC(C)(C)C1CCCCC1OC(C)=O (stereo not drawn)	inactive	inactive	inactive	inactive	inactive	inactive	inactive	inactive	inactive	inactive	inactive	inactive	inactive	inactive	inactive	inactive	inactive	inactive		
CCCCC(CC)COC(=O)CCCCCCCC(=O)OCC(CC)CCCC (stereo not drawn)	54.5 µM (active) and inactive	15.4 µM (active) and inactive	inactive	inactive	inactive	inactive	inactive	inactive	inactive		9.77 µM (active) and inactive	inactive	inactive	inactive	inactive		inactive	inactive	inactive	inactive
CC(C=O)c1ccccc1 (stereo not drawn)	inactive	inactive	inactive	inactive	inactive	inactive	inactive	inactive	inactive		inactive	inactive	inactive	inactive	inactive	inactive	inactive	inactive	inactive	inactive
Cc1ccc2c(ccc3ccccc32)c1	inactive	inactive	inactive	inactive	inactive	inactive	inactive	inactive	inactive	inactive	inactive		inactive	inactive	inactive	inactive	inactive	inactive		inactive
O=C(O)c1cc(O)c(O)c(O)c1	inactive	inactive	inactive	inactive	inactive	inactive	inactive	inactive	inactive		inactive	inactive	inactive	inactive	inactive	inactive		inactive	inactive	inactive
CCCC(=O)C(C)=O	inactive	inactive	inactive	inactive	inactive	inactive	inactive	inactive	inactive	inactive	inactive	inactive	inactive	inactive	inactive	inactive	inactive	inactive		
CC(Cl)COP(=O)(OCC(C)Cl)OCC(C)Cl (stereo not drawn)	inactive	inactive	inactive	inactive	inactive	inactive	inactive	inactive	inactive	inactive	inactive	inactive	inactive	inactive	inactive		inactive	inactive		inactive
NCC1(Cc2noc(=O)[nH]2)CCCCC1	inactive	inactive	inactive	inactive	inactive	inactive	inactive	inactive	inactive		inactive	inactive	inactive	inactive	inactive	inactive	inactive	inactive	inactive	inactive
